Sampled rows, rich in hits. Any-hit rate of the full collection: about 19%.
HT1080 IDH1KD tx: qHTS for induction of synthetic lethality in tumor cells producing 2HG: qHTS for the HT-1080-IDH1KD cell line; HT-1080 IDH1 knockdown viability, ATP luminescence, 48 h; Potency, µM (highest dose often 46.1 µM), for the others: at the highest dose activity, negative = toxicity, most hits filed as cytotoxic; actives 2% (n = 360,000);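 note: 0% = DMSO wells and -100% = cell-free medium wells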
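Luminescent ATP read-out (CellTiter-Glo, 10 min at room temperature) after 48 h compound exposure at 37 °C gave viability of IDH1-knockdown HT-1080 cells. Activity was normalised to DMSO and cell-free wells, then fitted as concentration-response curves.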
KB-V1 MDR tox: qHTS assay for MDR1-selective chemotherapeutics: Primary screen using the drug-selected MDR subline cells KB-V1 | KB-V1 MDR cells viability, CellTiter-Glo, 72 h | Potency, µM (highest dose often 46.1 µM), most hits filed as cytotoxic | actives 3.4% (n = 400,000); note: nearly all actives have a fitted effect of over 60% in size
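KB-V1 cells (P-gp-expressing MDR subline of KB-3-1) in phenol-red-free DMEM with 10% FBS were exposed to library compounds over a concentration series for 72 h at 37 degrees C. Viability read by CellTiter-Glo luminescence; concentration-effect curves fitted after normalization.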
TDP1 cell CPT: qHTS for Inhibitors of human tyrosyl-DNA phosphodiesterase 1 (TDP1): qHTS in cells in presence of CPT. actives 12% (n = 420,000). Potency, µM (series often up to 46.2 µM), inactives show at the highest dose activity change, negative = growth inhibition, hits mostly inhibitors. chicken DT40 Tdp1-/-;hTDP1 cells + 20 nM CPT, ATP luminescence, 48 h; note: nearly all actives have a fitted effect of over 55% in size
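Cell growth measured by CellTiter-Glo luminescence after a minimum 48 h, 37 C compound exposure with 20 nM CPT in Tdp1-knockout DT40 cells stably expressing hTDP1, seeded 400/well; qHTS titration format.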
DT40 TDP1 no CPT: qHTS for Inhibitors of human tyrosyl-DNA phosphodiesterase 1 (TDP1): qHTS in cells in absence of CPT. AID 686978, 2013. Potency, µM (series often up to 46.2 µM), without a hit: at the top dose activity change, negative = growth inhibition, actives largely listed as inhibitors. actives 15% (n = 420,000). DT40 Tdp1-/- hTDP1 cells, no CPT, ATP luminescence, 48 h; note: nearly all actives have a fitted effect of over 55% in size
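Compound effects on proliferation are scored in DT40 Tdp1-/-;hTDP1 cells in the absence of CPT. ATP levels (CellTiter-Glo luminescence) are recorded after a ≥48 hr, 37 °C incubation.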
KB-3-1 tox: qHTS assay for MDR1-selective chemotherapeutics: Primary screen using the parental adenocarcinoma cell KB-3-1 | KB-3-1 viability, CellTiter-Glo ATP luminescence, 72 h | Potency, µM (series often up to 46.1 µM), most hits filed as cytotoxic | actives 1.4% (n = 400,000); note: nearly all actives have a fitted effect of over 60% in size
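Cytotoxicity measured as CellTiter-Glo luminescence after 72 h at 37 C. Compound titrations were pinned onto drug-naive KB-3-1 parental adenocarcinoma cells grown in DMEM with 10% FBS, and normalized data fitted to concentration-response curves.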
HT1080-NT tox: qHTS for induction of synthetic lethality in tumor cells producing 2HG: qHTS for the HT-1080-NT fibrosarcoma cell line; HT-1080-NT fibrosarcoma viability, CellTiter-Glo ATP luminescence, 48 h; Potency, µM (top dose mostly 46.1 µM), without a hit: top-dose activity, negative = less viability, actives largely listed as cytotoxic; actives 1.6% (n = 360,000); AID 686970, 2013;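 note: NT is the 2HG producing partner of a matched IDH1 knockdown line; 0% = DMSO-treated cells and -100% = media-only wells without cells; nearly all actives have a fitted effect of over 55% in size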
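A 48-hour cytotoxicity screen used HT-1080-NT cells plated 2 hours before compound delivery. ATP-based CellTiter-Glo luminescence measured viability, normalized to DMSO and no-cell controls.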
An asterisk follows results filed as active; i = inactive; ? = inconclusive; nt = not tested or not shown; ! = not confirmed by another sample; [ ] = remark or other dose. Calls come from the whole dose curve; as a rule, active = well fitted curve in the direction sought with a large enough effect; inconclusive = small, poorly fitted or top-dose-only effect, or another doubt; inactive = no such curve, though single readings can be large; an effect the other way counts as inactive or inconclusive. Unless noted, % is set by controls: 0 for no effect and ±100 for the full control effect; potency is the fitted concentration of half-maximal effect.

SMILES	HT1080 IDH1KD tx	KB-V1 MDR tox	TDP1 cell CPT	DT40 TDP1 no CPT	KB-3-1 tox	HT1080-NT tox
CCOC(=O)c1cc(-c2ccccc2)sc1NC(=O)C(C)OC(=O)c1cccnc1Cl (stereo not drawn)	24%	i	23µM*	23µM*	i	20%
CNC(=O)C1CCC(Cn2c(=O)c3sccc3n(CC(=O)N3CCCC3)c2=O)CC1 (stereo not drawn)	nt	i	-13%	-9%	i	nt
O=C(C1CC1)N1CCc2cc(Br)c(S(=O)(=O)N3CCCCCC3)cc21	-2%	i	16µM*	?	i	-19%
Clc1cccc(Cc2c(C3CCCCC3)nc3ccc(Br)cn23)c1	?	i	23µM*	?	i	?
O=C(CN1CCN(S(=O)(=O)c2ccc(Br)cc2)CC1)c1ccc(O)c(O)c1	-2%	i	18µM*	7.3µM*	i	-2%
COc1cc(OC)c(OC)cc1/C=C/c1nc2cc3ccccc3cc2c(=O)n1-c1ccccc1Br	nt	i	?	?	i	nt
CN(C)c1ccc(CCC2C=Cc3ccccc32)cc1 (stereo not drawn)	nt	i	?	?	i	nt
O=C(c1cc(C2CC2)on1)N1CCCC(N2CCN(c3cccc(C(F)(F)F)c3)CC2)C1 (stereo not drawn)	-20%	i	?	?	i	-6%
COc1ccc(N(CCCN2C(=O)c3cccc4cccc(c34)C2=O)C(=O)c2cccc(OC)c2)cc1	-16%	i	13µM*	10µM*	i	-1%
Cc1ccc2c(c1)c1c(c(=O)n(-c3cccc(Cl)c3)c(=O)n1CC(=O)NCCC1=CCCCC1)n2C	nt	i	-2%	1%	i	nt
Cc1nc(-[n+]2nc(-c3ccncc3)nn2-c2ccccc2)sc1C	10µM*	?	1.5µM*	1.8µM*	?	26µM*
COc1ccc(C2C(=O)N(C3CCCCCC3)CC(=O)N2Cc2ccc(C)cc2)cc1 (stereo not drawn)	nt	nt	23µM*	26µM*	nt	nt
CCCCOc1ccc(C2C(C(=O)c3ccc(C)o3)=C(O)C(=O)N2CC2CCCO2)cc1 (stereo not drawn)	-15%	12µM*	?	23µM*	?	-8%
CCN(Cc1ccccc1)C(c1ccc(C(F)(F)F)cc1)c1nnnn1C(C)(C)C (stereo not drawn)	-1%	21µM*	?	21µM*	16µM*	-2%
N#C[C@H]1C(O)C(O)c2ccccc2N1C(=O)c1ccccc1 (stereo partly drawn)	7%	i	6%	-6%	i	8%
CC(=O)c1cccc(NC(=O)CSc2ccc(-c3sc(C)nc3C)nn2)c1	-19%	?	21µM*	23µM*	i	-18%
CCOC(=O)c1ccccc1NC(=O)Cn1c(=O)n(-c2ccc(CC)cc2)c(=O)c2c(C)c(C(=O)N(C)C)sc21	nt	nt	8.2µM*	12µM*	nt	nt
CCOC(=O)c1ccc(NC(=O)C2CCCN(c3ncnc4onc(-c5ccc(F)cc5)c34)C2)cc1 (stereo not drawn)	nt	i	21µM*	15µM*	i	nt
CCC(CC)N1CCN(Cc2nc3ccc([N+](=O)[O-])cc3c(=O)n2-c2ccccc2F)CC1	1%	i	5%	?	i	-12%
COc1ccc(C(=O)CC(=O)Nc2ccc([N+](=O)[O-])cc2)cc1	?	i	16µM*	?	i	?
CCOC(=O)c1cc(OC(=O)c2cccc(Cl)c2)n(-c2ccccc2)n1	nt	nt	-13%	-6%	nt	nt
Cc1ccc(C(=O)c2cc([N+](=O)[O-])ccc2N2CCCCC2)cc1C	1.5µM*	5.8µM*	3.3µM*	5.2µM*	2.9µM*	1.6µM*
COc1ncc2ncc(=O)n(CCc3ccccc3)c2n1	nt	nt	-27%	-15%	nt	nt
CCN(C(=N)N=C(N)N)c1ccccc1	-1%	?	?	18µM*	i	-1%
C[C@]12CCC(=O)C=C1CCC1C3CC[C@](O)(C(=O)CO)[C@@]3(C)CC3OC312 (stereo partly drawn)	nt	nt	-11%[9.04 µM]	-2%[9.04 µM]	nt	nt
SMILES	HT1080 IDH1KD tx	KB-V1 MDR tox	TDP1 cell CPT	DT40 TDP1 no CPT	KB-3-1 tox	HT1080-NT tox
CC(NC(=O)c1cc(S(=O)(=O)N2CCCC2)ccc1Cl)c1ccccn1 (stereo not drawn)	-1%	i	-7%	10%	i	0%
O=C(c1ccco1)N1CCCC(N2CCN(c3cccc(C(F)(F)F)c3)CC2)C1 (stereo not drawn)	-14%	i	16µM*	21µM*	?	0%
CCN(CC)S(=O)(=O)c1ccc(/C=C/C(=O)OCC#N)cc1	2%	i	-7%	-8%	i	1%
COc1ccc(CN(C)C(=O)c2cccc(NS(=O)(=O)c3ccccc3)c2)c(OC)c1	-7%	i	-27%	0%	i	5%
CC(C)c1ccc(CN2CCC2(C)C(=O)Nc2cccc(Oc3ccccc3)c2)cc1 (stereo not drawn)	0%	i	?	18µM*	i	?
COc1ccc(C(CC(=O)N2CCCCC2)c2c(OC)cc(OC)c3c(-c4ccccc4)cc(=O)oc23)cc1 (stereo not drawn)	-13%	?	?	?	i	-24%
Nc1cc(C(=O)O)c(N)c2c1C(=O)c1ccccc1C2=O	?	i	16µM*	?	?	?
O=C(CN1CCN(CC(=O)Nc2ccccc2Cl)CC1)NCC1(N2CCCCC2)CCCCC1	8%	?	?	21µM*	i	-6%
COc1cc(CNCc2ccc(C(=O)O)cc2)ccc1OCc1ccc(F)cc1	-5%	i	-14%	7%	i	-1%
Cc1ccc(C)c(CN2C(=O)CSc3ccc(C(=O)NCCc4ccc(Cl)cc4)cc32)c1	nt	i	8.2µM*	?	i	nt
COc1ccc(NC(=O)COC(=O)C2CCC2)cc1Cl	13%	i	6%	15%	i	17%
COc1ccc(C(O)c2nc(-c3cccc(CO)c3)cs2)cc1 (stereo not drawn)	0%	i	?	?	i	4%
Cc1ccc(C(=O)c2ccc([N+](=O)[O-])cc2)cc1C	12%	i	-25%	-22%	i	6%
CCOc1ccc(-c2cc3nc(C4CCN(C(=O)OC(C)(C)C)CC4)c(C(=O)Nc4cccc(Cl)c4C)cn3n2)cc1	nt	i	18µM*	15µM*	i	nt
